The values that follow come from PubChem BioAssay (Tox21).

A short description of assay [1]: qHTS assay to identify aromatase inhibitors - cell viability counter screen (AID 743084).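 Further: cells stimulated with testosterone during compound exposure; nearly all actives have a fitted effect of over 55% in size.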 A general note: In qHTS, concentration-response curves come from the screen itself.
Assay [2] has as its target Aryl hydrocarbon receptor (Homo sapiens) (UniProt P35869). Put plainly: qHTS assay to identify small molecule that activate the aryl hydrocarbon receptor (AhR) signaling pathway (AID 743085).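 Further: HG2L7.5c1 human HepG2 liver cells with stably integrated DRE-driven firefly reporter; series mostly up to about 70 µM; nearly all actives have a fitted effect of over 15% in size.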 The procedure, abridged: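 Stably transfected human liver carcinoma cells (HG2L7.5c1; 20 DRE-firefly luciferase) were incubated 5 h, dosed, and kept 24 h at 37C. Agonism was scored from increased luciferase luminescence.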

A short description of assay [3]: qHTS assay to identify small molecule that activate the aryl hydrocarbon receptor (AhR) signaling pathway - cell viability counter screen (AID 743086). Further: series mostly up to about 70 µM; nearly all actives have a fitted effect of over 45% in size. The procedure, abridged: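 Cytotoxicity counter screen: CellTiter-Fluor signal (30 min, 37 C) in 4000 HepG2 cells/well carrying the DRE-luciferase reporter, following 24 h compound exposure at 37 C.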
Assay [4] addresses Peroxisome proliferator-activated receptor gamma (Homo sapiens) (UniProt P37231). Put plainly: qHTS assay to identify small molecule agonists of the peroxisome proliferator-activated receptor gamma (PPARg) signaling pathway (AID 743094; active means well fitted activation curve with a large enough effect in the signal ratio in the repeat runs, not every such curve was filed as active; the % refers to the signal ratio). The procedure, abridged: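 Following 5 h plating at 37C, PPARg-bla HEK293H cells receive compound or DMSO for 17 h; fluorescence intensity is recorded after LiveBLAzer B/G loading for 1 h at room temperature.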

For assay [5] the target is unchanged. The assay is described as follows: qHTS assay to identify small molecule antagonists of the peroxisome proliferator-activated receptor gamma (PPARg) signaling pathway (AID 743191; calls by dose curve; further: nearly all actives have a fitted effect of over 30% in size; further: potency means the concentration at half of the fitted maximal effect; on ratio activity, negative = inhibition: series mostly up to about 63 µM). The procedure, abridged: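 Beta-lactamase reporter under UAS control in HEK293H PPARg-bla cells; compound treatment 17 h at 37C. Read-out: fluorescence intensity after 1 h room-temperature incubation with LiveBLAzer B/G FRET substrate.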

Assay [6] can be described thus: qHTS assay to identify small molecule antagonists of the peroxisome proliferator-activated receptor gamma (PPARg) signaling pathway - cell viability counter screen (AID 743194). Further: nearly all actives have a fitted effect of over 55% in size. Summed up:
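Viability was measured as CellTiter-Glo luminescence in GeneBLAzer PPARg UAS-bla HEK293H cells. These cells had been exposed 17 h at 37 C to compounds together with rosiglitazone at 50 nM final, with the beta-lactamase readout taken in the same wells.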

Assay [7] in a line: qHTS assay for small molecule agonists of the antioxidant response element (ARE) signaling pathway (AID 743202; active means well fitted activation curve with a large enough effect in the signal ratio in the repeat runs, not every such curve was filed as active; the % refers to the signal ratio; further: potency means the concentration at half of the fitted maximal effect). The procedure, abridged: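 Quantitative high-throughput format in HepG2 cells bearing an integrated ARE-beta-lactamase reporter. Compound exposure lasted 16 h at 37 C, and fluorescence was read 2 h after adding LiveBLAzer B/G substrate at room temperature.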
Assay [8] can be described thus: qHTS assay for small molecule agonists of the antioxidant response element (ARE) signaling pathway - cell viability counter screen (AID 743203; calls by dose curve; further: nearly all actives have a fitted effect of over 55% in size). Summed up:
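Compounds in DMSO were pinned onto ARE-bla HepG2 cells plated 5 hrs earlier at 2,000 cells/well. Sixteen hours later at 37C/5% CO2, CellTiter-Glo was added and luminescence measured after 30 min at room temperature.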

Assay [9] can be described thus: qHTS assay for small molecule activators of the heat shock response signaling pathway - cell viability counter screen (AID 743209). Further: nearly all actives have a fitted effect of over 50% in size. Summed up:
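Counter screen for cytotoxicity in HeLa HSE-bla reporter cells. Treatment was 5 h at 37 C; viability was detected by luminescent ATP assay (CellTiter-Glo) in the same wells as the beta-lactamase read.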

Assay [10] is described as follows: qHTS assay for small molecule activators of the heat shock response signaling pathway (AID 743210; active means well fitted activation curve with a large enough effect in the signal ratio in the repeat runs, with a control signal flat, not every such curve was filed as active; the % refers to the signal ratio;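 further: HeLa cells with beta-lactamase reporter driven by heat shock elements; series mostly up to about 63 µM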). The procedure, abridged: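 HeLa HSE-bla cells, overnight plating; cpd in DMSO 5 h, 37 C; LiveBLAzer B/G FRET substrate 2.5 h RT; fluorescence intensity read.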

Results filed as inconclusive are left out. Values without a mark were called inactive. The source made the active and inactive calls. Unless noted, the call rests on the fitted dose curve; in most records, active means well fitted curve in the direction sought with a large enough effect in the repeat runs; inconclusive means weak or mixed curves; inactive means no such curve, though single readings can be large; an effect the other way counts as inactive or inconclusive.
On the % scale 0 is the no-effect control and ±100 the full control effect.

Aryl hydrocarbon receptor (Homo sapiens), sequence (P35869 whole entry, looked up): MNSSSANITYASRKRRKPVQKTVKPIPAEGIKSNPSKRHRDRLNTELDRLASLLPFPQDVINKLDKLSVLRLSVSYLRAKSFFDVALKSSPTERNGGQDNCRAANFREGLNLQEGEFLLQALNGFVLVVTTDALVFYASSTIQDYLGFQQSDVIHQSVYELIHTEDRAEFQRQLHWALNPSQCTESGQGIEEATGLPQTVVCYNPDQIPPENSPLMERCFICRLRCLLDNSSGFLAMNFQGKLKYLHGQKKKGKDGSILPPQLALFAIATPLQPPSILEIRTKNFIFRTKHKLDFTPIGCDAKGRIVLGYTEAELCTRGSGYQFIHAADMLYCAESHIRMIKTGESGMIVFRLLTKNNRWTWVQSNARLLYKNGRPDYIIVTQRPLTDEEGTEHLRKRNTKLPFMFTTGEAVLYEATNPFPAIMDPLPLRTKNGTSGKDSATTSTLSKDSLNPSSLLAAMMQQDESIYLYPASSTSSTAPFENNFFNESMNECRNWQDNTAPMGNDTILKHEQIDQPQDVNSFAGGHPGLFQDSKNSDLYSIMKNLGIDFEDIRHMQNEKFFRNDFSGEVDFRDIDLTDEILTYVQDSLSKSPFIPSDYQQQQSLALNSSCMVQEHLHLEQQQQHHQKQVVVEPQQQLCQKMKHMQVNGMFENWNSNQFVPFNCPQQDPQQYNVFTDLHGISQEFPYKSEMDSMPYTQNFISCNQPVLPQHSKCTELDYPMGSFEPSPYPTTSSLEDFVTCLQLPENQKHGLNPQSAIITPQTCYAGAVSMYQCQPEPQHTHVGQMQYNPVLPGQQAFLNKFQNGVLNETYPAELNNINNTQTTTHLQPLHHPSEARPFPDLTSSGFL
Peroxisome proliferator-activated receptor gamma (Homo sapiens), sequence (P37231 whole entry, looked up): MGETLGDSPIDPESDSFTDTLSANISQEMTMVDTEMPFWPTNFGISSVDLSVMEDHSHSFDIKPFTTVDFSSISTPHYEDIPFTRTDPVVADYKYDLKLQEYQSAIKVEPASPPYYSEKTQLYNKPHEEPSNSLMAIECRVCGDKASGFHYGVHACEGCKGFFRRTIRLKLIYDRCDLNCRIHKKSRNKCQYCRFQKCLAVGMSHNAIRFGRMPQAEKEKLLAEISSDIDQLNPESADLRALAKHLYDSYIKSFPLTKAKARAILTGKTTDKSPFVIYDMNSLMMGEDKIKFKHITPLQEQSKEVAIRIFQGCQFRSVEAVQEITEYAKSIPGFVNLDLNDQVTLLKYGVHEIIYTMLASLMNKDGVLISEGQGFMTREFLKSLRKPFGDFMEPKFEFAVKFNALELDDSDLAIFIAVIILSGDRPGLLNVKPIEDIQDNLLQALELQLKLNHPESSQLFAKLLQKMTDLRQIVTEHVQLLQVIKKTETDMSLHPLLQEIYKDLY

As for `Cc1ccc(C(=O)C(C)CN2CCCCC2)cc1` (configuration not stated), the Potency result in assay [1], in assay [2], in [3], in assay [4], in [5] and in assay [6] was “inactive” in each case. For the same compound, the Potency entry in assay [8] and in assay [9] was “inactive” each time. In assay [7], the Potency was 23.7 µM (active). For the same compound, the result in assay [10] was inactive.
For `O=C(C(=O)c1ccc(Br)cc1)c1ccc(Br)cc1`, the Potency entry in assay [1], in assay [2], in [3], in assay [4], in assay [5] and in [6] was “inactive” each time. Also, the Potency entry in [7], in assay [8] and in assay [9] was “inactive” throughout. Besides, the compound was called inactive in [10].
`CC(=O)NCCCS(=O)(=O)O`: the Potency result in assay [1], in assay [2], in assay [3], in assay [4], in [5] and in [6] was “inactive” throughout. The Potency entry in assay [8] and in assay [9] was “inactive” in each case. Besides, the Potency in [7] was 26.5 µM (active). In [10], the call was inactive.
Turning to `CCN(CCO)CCCC(C)Nc1ccnc2cc(Cl)ccc12` (configuration not stated), the Potency result in [1], in assay [2], in assay [3] and in assay [4] was “inactive” each time. In addition, the ratio activity, negative = inhibition in assay [5] was -5.98% [at 5.95 µM]. For the same compound, the activity change, negative = cytotoxicity is 0.825% [at 5.95 µM] in assay [6] and -18.6% [at 5.95 µM] in assay [9]. The activation is -5.09% [at 8.36 µM] in [7] and -0.125% [at 5.95 µM] in [10]. For the same compound, in assay [8], the viability change, negative = cytotoxic was -9.02% [at 8.36 µM].
Take `c1ccc(CNCc2ccccc2)cc1`: the Potency entry in [1], in [2], in assay [3], in [4], in assay [5] and in assay [6] was “inactive” throughout. For the same compound, the Potency entry in assay [7], in assay [8] and in [9] was “inactive” each time. Moreover, in assay [10], the outcome was inactive.
Turning to `COc1ccc(OC)c(OC)c1`, the Potency result in [1], in assay [2], in assay [3], in assay [4], in [5] and in [6] was “inactive” each time. The Potency entry in assay [8] and in [9] was “inactive” in each case.
`CC(C)NCC(O)COc1ccc(CC(N)=O)cc1` (configuration not stated): the Potency entry in assay [1], in assay [2], in assay [3], in [4], in assay [5] and in assay [6] was “inactive” each time. The Potency entry in assay [7], in [8] and in assay [9] was “inactive” each time. In [10], the outcome was inactive.
As to `CCCCOC(O)CC` (configuration not stated), the Potency entry in assay [1], in assay [2], in [3], in assay [4], in assay [5] and in assay [6] was “inactive” each time. For the same compound, the Potency entry in [7], in [8] and in assay [9] was “inactive” throughout. Moreover, in assay [10], the call was inactive.
For the compound `CCN(CC)C(C)=O`, the Potency result in [1], in assay [2], in assay [3], in [4], in [5] and in [6] was “inactive” each time. Moreover, the Potency entry in assay [7], in [8] and in assay [9] was “inactive” each time. Besides, the compound was called inactive in assay [10].
As for `O=C(O)/C=C/c1cnc[nH]1`, the Potency entry in assay [1], in assay [2], in assay [3], in [4], in assay [5] and in assay [6] was “inactive” throughout. Moreover, the Potency entry in assay [7], in [8] and in assay [9] was “inactive” in each case. Besides, the compound was called inactive in assay [10].
As for `Nc1nc(N)c(-c2ccccc2)s1`, the Potency result in assay [1], in assay [2], in [3], in assay [4], in [5] and in assay [6] was “inactive” throughout. For the same compound, the Potency result in [7], in assay [8] and in assay [9] was “inactive” in each case. Besides, the call in assay [10] was inactive.
Consider `CCCCCCCCCCCCCCC1CO1` (configuration not stated), for which the Potency result in [1], in assay [2], in [3], in assay [4], in assay [5] and in [6] was “inactive” throughout. For the same compound, the Potency result in [7] and in assay [8] was “inactive” in each case. The call in [10] was inactive.
As for `Cn1c(N)nc2nc[nH]c2c1=O`, the Potency entry in assay [1], in [2], in [3], in assay [4], in assay [5] and in [6] was “inactive” throughout. In addition, the Potency entry in assay [7], in assay [8] and in [9] was “inactive” throughout.
Consider `CC(C)(C)c1cc(CCC(=O)OCC(COC(=O)CCc2cc(C(C)(C)C)c(O)c(C(C)(C)C)c2)(COC(=O)CCc2cc(C(C)(C)C)c(O)c(C(C)(C)C)c2)COC(=O)CCc2cc(C(C)(C)C)c(O)c(C(C)(C)C)c2)cc(C(C)(C)C)c1O`, for which the Potency result in assay [1], in [2], in assay [3], in assay [4], in assay [5] and in [6] was “inactive” in each case. Also, the Potency entry in [7], in assay [8] and in [9] was “inactive” in each case. For the same compound, the call in assay [10] was inactive.
With `CCCCc1cc2ccccc2c(OCCN(C)C)n1`, the Potency result in [1], in [2], in assay [3], in [4], in [5] and in assay [6] was “inactive” each time. Besides, the Potency result in [7], in assay [8] and in [9] was “inactive” throughout. For the same compound, the outcome in assay [10] was inactive.
As to `CCCCCCCCCCCCCCCBr`, the Potency entry in [1], in assay [2], in assay [3], in assay [4], in assay [5] and in [6] was “inactive” in each case. The Potency entry in assay [7], in assay [8] and in assay [9] was “inactive” in each case. In assay [10], the call was inactive.
On to `CC(C)CCCC(C)CCO` (configuration not stated), for which the Potency result in [1], in assay [2], in [3], in assay [4], in [5] and in [6] was “inactive” throughout. Further, the Potency result in [7], in [8] and in assay [9] was “inactive” throughout.
Consider `N[C@H]1C(O)O[C@H](CO)[C@H](O)[C@@H]1O` (some centres not stated), for which the Potency entry in assay [1], in assay [2], in assay [3], in [4], in assay [5] and in assay [6] was “inactive” in each case. Moreover, the Potency result in assay [7], in assay [8] and in assay [9] was “inactive” throughout. The compound was classed as inactive in assay [10].
Take `O=S(=O)(O)c1ccc(O)c2ncccc12`: the Potency result in assay [1], in assay [2], in [3], in [4], in assay [5] and in assay [6] was “inactive” each time. For the same compound, the Potency result in assay [8] and in [9] was “inactive” in each case.
As for `Oc1ccc(Sc2ccc(O)cc2)cc1`, the Potency result in assay [1], in assay [2], in assay [3], in [4], in assay [6] and in [8] was “inactive” throughout. Moreover, in [9], the Potency entry was “inactive”. The Potency in [5] was 16.2 µM (active); in assay [7], 22.8 µM (active). Further, in assay [10], the call was inactive.
As to `CN1CCC[C@@H]1c1cccnc1`, the Potency entry in assay [1], in assay [2], in assay [3], in [4], in assay [5] and in [6] was “inactive” each time. Besides, the Potency entry in [7], in [8] and in [9] was “inactive” each time.
Turning to `CC(=O)OC/C=C/c1ccccc1`, the Potency result in assay [1], in assay [2], in assay [3], in assay [4], in assay [5] and in assay [6] was “inactive” in each case. For the same compound, the Potency entry in [7], in assay [8] and in [9] was “inactive” in each case. Besides, the compound was called inactive in [10].
On to `OCC1CC2CC1C1CCC(CO)C21` (configuration not stated), for which the Potency entry in assay [1], in [2], in assay [3], in assay [4], in assay [5] and in assay [6] was “inactive” each time. Moreover, the Potency result in assay [7], in [8] and in [9] was “inactive” in each case. Moreover, the outcome in assay [10] was inactive.
Take `CC(=O)c1c(C)c([N+](=O)[O-])c(C(C)(C)C)c([N+](=O)[O-])c1C`: the Potency entry in [1], in [2], in assay [3], in assay [4], in [5] and in assay [6] was “inactive” in each case. For the same compound, the Potency entry in assay [7], in [8] and in assay [9] was “inactive” each time. Also, in [10], the call was inactive.
